Results published in PubChem BioAssay (NCI).
The panel holds about 83,000 compounds, 20% with a hit somewhere; the sample as a whole holds those more often.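 Results are percent growth after 48 hours of single-concentration exposure. 100 means growth as in untreated cells, lower positive values show inhibition; negative values down to -100 show cell death.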 Values without a mark were called inactive. The source made the active and inactive calls. Rule for the calls: active = growth percent below 10; inactive = the rest.

Experiments:
Test in all cases: NCI-60 one-dose screen, 48 h (100 = growth as untreated, 0 = no growth, -100 = all killed)
Details in all cases: 10 µM unless noted
[1] = test system: HT29 colon
[2] = test system: SNB-75 CNS
[3] = test system: SNB-19 CNS
[4] = test system: U251 CNS
[5] = test system: PC-3 prostate
[6] = test system: UACC-62 melanoma
[7] = test system: SK-MEL-28 melanoma
[8] = test system: SK-MEL-2 melanoma
[9] = test system: EKVX NSCLC
[10] = test system: SN12C renal
[11] = test system: UO-31 renal
[12] = test system: TK-10 renal
[13] = test system: ACHN renal
[14] = test system: CAKI-1 renal
[15] = test system: A498 renal
[16] = test system: CCRF-CEM leukemia
[17] = test system: MOLT-4 leukemia
[18] = test system: SR leukemia
[19] = test system: SK-MEL-5 melanoma
[20] = test system: LOX IMVI melanoma

Row | SMILES | growth [1] | growth [2] | growth [3] | growth [4] | growth [5] | growth [6] | growth [7] | growth [8] | growth [9] | growth [10] | growth [11] | growth [12] | growth [13] | growth [14] | growth [15] | growth [16] | growth [17] | growth [18] | growth [19] | growth [20]
1 | CC(C)[C@]12O[C@H]1[C@@H]1O[C@]13[C@]1(O[C@H]1C[C@H]1C4=C(CC[C@@]13C)C(=O)OC4)[C@@H]2OC(=O)CN(C)C | 0.899% (active) | -65.4% (active) | 23% | 15.4% | 19.6% | -34.8% (active) | 1.04% (active) | -60% (active) | -26.9% (active) | 29.1% | -5.89% (active) | 4.34% (active) | 9.59% (active) | -48.5% (active) | -36.4% (active) | 12.4% | -11.7% (active) | -2.85% (active) |  | 
2 | CSc1nnc(C2=CC(=O)c3ccccc3C2=O)n1-c1ccccc1 | 110% | 74.8% | 91.5% | 76.5% | 86.7% | 84.1% | 105% |  |  | 104% | 67.6% | 121% | 74.9% | 88.5% | 99.4% | 36.8% | 68.9% | 70.2% |  | 
3 | O=C(CSc1nnc(Nc2ccccc2)s1)NCCc1ccc(F)cc1 | 105% | 119% | 100% | 105% |  | 90% | 134% | 66.2% | 91.7% | 103% | 48.4% | 128% | 107% | 106% | 93.1% | 117% | 103% | 164% | 97.2% | 99.8%
